Records with an inconclusive call do not appear. Values without a mark were called inactive. Active and inactive are the calls of the source. The call rests on the fitted dose curve; in most records, active means well fitted inhibition curve with a large enough effect; inconclusive means small, poorly fitted or top-dose-only effect; inactive means flat fitted curve, though single readings scatter.
biological target: Calcium and integrin-binding protein 1 (Homo sapiens) (UniProt Q99828); assay: Primary qHTS for Identification of Calcium Integrin Binding Protein 1 (CIB1) Competitor (AID 1508620); settings: CIB1-GST / FITC-alphaIIb peptide fluorescence polarization; series mostly up to 114 µM; activity change, negative = inhibition: at the top concentration;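 further: GST tagged CIB1 binding a fluorescein labelled alphaIIb integrin peptide tracer; top concentration of the series differs between compounds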
Procedure, shortened: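 Fluorescence polarization competition: CIB1-GST (1 uM final) preincubated with compound 15 min at room temperature, then FITC-labeled alphaIIb peptide (100 nM final) added for another 15 min. Polarization read at Ex 480/Em 540.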
On the % scale 0 is the no-effect control and ±100 the full control effect.

Chain of Calcium and integrin-binding protein 1 (Homo sapiens) (Q99828 whole entry, looked up): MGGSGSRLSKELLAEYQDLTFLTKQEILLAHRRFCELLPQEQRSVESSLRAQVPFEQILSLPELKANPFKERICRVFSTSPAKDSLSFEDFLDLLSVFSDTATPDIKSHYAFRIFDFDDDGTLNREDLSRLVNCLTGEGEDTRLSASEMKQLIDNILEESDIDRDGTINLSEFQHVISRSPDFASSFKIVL

Row | Structure (SMILES) | activity change, negative = inhibition [%] | Potency
1 | Cc1ccccc1C(=O)N1CCc2cc(-c3ccnc(NC(=O)Cc4ccccc4)n3)ccc21 | 4.64 | 
2 | O=C(O)Cc1cc(F)c(S(=O)(=O)N2CCN(S(=O)(=O)c3ccc4c(c3)OCCO4)CC2)cc1F | -7.57 | 
3 | Cc1ccc(OCCn2c(CCNC(=O)Cc3cccc4ccccc34)nc3ccccc32)cc1 | 21.4 | 
4 | N#Cc1ccc(-c2ccc(CNc3ccc(N4CCCCC4)cc3)o2)cc1 | -10.2 | 
5 | CCCCNC(=S)NCCCN(Cc1ccc(Cl)c(Cl)c1)c1ccc(Br)cn1 | -4.36 | 
6 | Cc1cccc(C)c1OCc1cccc(C2Nc3ccccc3C(=O)N2Cc2ccco2)c1 (stereo not given) | -0.231 | 
7 | O=C(Nc1cccc(-c2nn3c(=O)cc(N4CCNCC4)nc3s2)c1)c1ccncc1 | 4.17 | 
8 | O=S(=O)(c1ccc(O)c2ncccc12)N1CCCCC1 | -16 | 
9 | Cc1ccnc(NC(=S)N2CCN(c3ccc(Br)cc3)CC2)c1 | -8.65 | 
10 | O=C(CNC(=O)c1ccccc1Cl)OC(C(=O)Nc1cc(C(F)(F)F)ccc1Cl)c1ccccc1 (stereo not given) | 3.67 | 
11 | CCOc1ccc(CCNC(=O)c2cc3ccccc3o2)cc1OCC | 0.317 | 
12 | O=C(NCc1ccccc1)Nc1ncnc2c1C(c1ccccc1)c1c(ccc3ccccc13)O2 (stereo not given) | 5.23 | 
13 | CCCCN(C)C(=O)Cn1nc(-c2ccc(F)cc2)ccc1=O | 0.294 | 
14 | CC1=C(C(=O)NCc2ccccc2)C(c2ccccc2Br)N=C(Nc2nc3ccccc3o2)N1 (stereo not given) | -10.1 | 
15 | Cc1nnc(-c2cnn(C)c2N)o1 | -0.941 | 
16 | O=C(OCC#CCSc1nnc(-c2cccc3ncccc23)o1)c1ccc(F)cc1 | 4.08 | 
17 | CC(C)(C)OC(=O)N1CCN(c2cnc(NCc3ccc(-c4ccc(C#N)cc4)o3)cn2)CC1 | 1.52 | 
18 | Cc1cccc(Nc2nc(C#N)nc(NC3CCCC3)n2)c1 | -2.57 | 
19 | N#CN1CCC(NC(=O)c2cccc(C(F)(F)F)c2)CC1 | -0.282 | 
20 | CC(C)c1ccccc1-c1ncc(F)c(NC2(c3ccc(-c4cccnc4)cc3)CC2)n1 |  | inactive

Row | Structure (SMILES) | activity change, negative = inhibition [%] | Potency
21 | COc1ccc(CCNC(=O)Cn2nc(-c3ccc(C)cc3)ccc2=O)cc1OC | -2.76 | 
22 | Cc1ccc(-c2nnc(NC(=O)Nc3ccc4ccccc4c3)s2)cc1 | 4.64 | 
23 | O=C(Nc1ncc(Cc2ccc(C(F)(F)F)cc2)s1)c1ccco1 | -2.65 | 
24 | O=C(O)c1ccc(O)c2ncc(N3CC(N4CCOCC4)C3)cc12 | -9.04 | 
25 | COCCNc1ccc(NC(=O)c2cccs2)cn1 | -5.2 | 
26 | O=C1c2ccccc2C(=O)N1c1ccc2ccccc2n1 | 1.41 | 
27 | CCOC(=O)C1CCN(C(=O)C2(NC(=O)Nc3ccccc3Cl)CC2)CC1 | -2.13 | 
28 | N#CC1=C(Nc2nc3ccccc3o2)OC2=C(C(=O)CCC2)C1c1[nH]ncc1Cl (stereo not given) | -8.19 | 
29 | CC(C)Cc1ccc(-c2ccc(=O)n(CC(=O)NCCc3ccccc3)n2)cc1 | -0.389 | 
30 | CC(=O)Nc1sc2c(c1-c1ccc3nonc3c1)CCNC2 | -3.99 | 
31 | CCc1ccc(NC(=O)c2cnn3c(C)cc(-c4ccccc4)nc23)cc1 | 1.72 | 
32 | Cc1cccc(CNc2ccnc(-c3cc(C(F)(F)F)cc(C(F)(F)F)c3)n2)c1 | 3.85 | 
33 | CN(C)c1ccc(C(=O)OCC#CCSc2nnc(-c3cccc4ccccc34)o2)cc1 | -1.89 | 
34 | Cc1ccc(N2CCN(C(=S)Nc3cc(C)ccn3)CC2)cc1 | -9.46 | 
35 | Nc1cccc(-c2ccc(NC(=O)c3cccs3)cn2)c1 | -3.82 | 
36 | COc1nccc(-c2nc(Nc3ccc(F)c(F)c3)c3ccccc3n2)c1OC | 3.27 | 
37 | O=C(Nc1ccc(Cl)c(Cl)c1)Nc1nnc(NC2CCNCC2)s1 | -13.3 | 
38 | N#Cc1cccc(OC2=NS(=O)(=O)c3ccccc32)c1 | 2.21 | 
39 | Cc1cccc(Nc2nn3c(=O)c4ccccc4nc3s2)c1 | 3.52 | 
40 | Oc1ccc(/C=C/c2ccccc2)c2cccnc12 | -12.1 | 

— PubChem BioAssay (NCATS)
